# MPTP inh: inhibitors of mitochondrial permeability transition pore. inhibition, % at 10 µM. 360,000 compounds, 1.4% hits. isolated mouse mitochondria, Ca2+ swelling absorbance, 30 min;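 active = inhibition of 50% or more, scaled per plate between neutral and stimulator controls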;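 also: 0% = DMSO wells given calcium and 100% = 1 mM EGTA wells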
# Mdm2-MdmX inh: human Mdm2/MdmX binding inhibition; inhibition, % at 8 µM; 330,000 compounds, 3% hits; O15151+Q00987; SaOS-2 split-luciferase Mdm2/MdmX complementation, luminescence;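 active = inhibition of at least 50% at 8 µM in the primary screen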
# Target sequence (O15151 whole entry, looked up): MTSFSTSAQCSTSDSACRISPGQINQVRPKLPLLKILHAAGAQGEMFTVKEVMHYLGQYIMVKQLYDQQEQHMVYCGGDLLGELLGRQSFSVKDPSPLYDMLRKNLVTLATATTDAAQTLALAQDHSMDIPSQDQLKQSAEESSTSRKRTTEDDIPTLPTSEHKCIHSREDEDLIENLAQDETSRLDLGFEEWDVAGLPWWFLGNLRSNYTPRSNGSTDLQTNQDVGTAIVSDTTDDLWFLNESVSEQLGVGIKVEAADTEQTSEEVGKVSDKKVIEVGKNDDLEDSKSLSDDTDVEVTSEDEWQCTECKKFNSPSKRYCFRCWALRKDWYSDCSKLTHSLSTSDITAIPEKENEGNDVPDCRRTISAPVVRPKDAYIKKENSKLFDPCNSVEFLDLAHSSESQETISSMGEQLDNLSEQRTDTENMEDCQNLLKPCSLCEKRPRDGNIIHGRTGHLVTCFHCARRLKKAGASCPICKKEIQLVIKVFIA
# Target sequence (Q00987 whole entry, looked up): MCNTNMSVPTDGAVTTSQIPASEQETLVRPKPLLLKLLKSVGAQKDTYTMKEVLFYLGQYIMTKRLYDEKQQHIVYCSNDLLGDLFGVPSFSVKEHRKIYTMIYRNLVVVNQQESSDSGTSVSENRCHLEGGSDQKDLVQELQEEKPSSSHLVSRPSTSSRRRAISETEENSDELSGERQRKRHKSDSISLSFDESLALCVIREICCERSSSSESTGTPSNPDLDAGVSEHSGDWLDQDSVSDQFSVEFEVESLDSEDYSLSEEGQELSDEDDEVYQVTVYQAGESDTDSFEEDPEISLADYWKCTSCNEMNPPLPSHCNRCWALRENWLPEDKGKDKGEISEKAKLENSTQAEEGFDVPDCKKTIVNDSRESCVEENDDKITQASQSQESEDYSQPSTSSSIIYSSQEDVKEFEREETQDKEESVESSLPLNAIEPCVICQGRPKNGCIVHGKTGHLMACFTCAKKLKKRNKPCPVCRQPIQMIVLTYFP
# GRIN3A LBD mod: modulators (binders) of human NR3A ligand-binding domain | 340,000 compounds, 2.5% hits | AID 1259313 | Tm shift relative to glycine control, % at 25 µM | NR3A LBD differential scanning fluorimetry, Tm shift; 0% = protein alone, 100% = glycine-bound protein;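 active = melting temperature shift of at least 10% of the positive control shift, at one fixed dose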
# SKKanGAS inh: blocks kanamycin growth of S. pyogenes SKKanGAS strain; BacTiter-Glo, 6 h; inhibition, % at 7.5 µM; 300,000 compounds, 1.3% hits; AID 1662;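 active = mean replicate score, as percent of positive control median, at least 50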;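 also: strain carries kanamycin resistance gene driven by streptokinase promoter and grows in 40 µg/ml kanamycin; loss of luminescence reflects streptokinase promoter inhibition or plain growth inhibition; 0% = median of DMSO wells and 100% = positive control at its reference dose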
# CSC inhib: cancer stem cell inhibition; cancer stem cell-like cells viability, luminescence; inhibition, % at 7.5 µM; 300,000 compounds, 1.1% hits; AID 2717; in the data active = inhibition above about 75%; tested in HMLE shEcad cells
# Beta cell apopt: beta cell apoptosis inhibition. INS-1E cytokine-induced death, ATP luminescence, 48 h; percent of positive-control rescue, neutral wells zero. protection from apoptosis, % (no concentration beside the values). 300,000 compounds, 0.8% hits. AID 435005;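 active = Every replicate reaches about 75%, or at least half do and their mean reaches it too, limit read from the data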;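 also: 0% = cytokine-treated negative control wells and 100% = positive control rescue; higher means more ATP so stronger rescue from cytokine killing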
# Mdm2 MdmX conf: confirmation of human Mdm2/MdmX interaction inhibitors | Mdm2-MdmX binding, luminescent assay | 10,000 compounds, 55% hits | shares compounds with Mdm2-MdmX inh | inhibition, % at 8 µM; in the data active = inhibition above about 40%
# FLuc counter: counter-screen for Mdm2/MdmX inhibitors: full-length luciferase. SaOS-2 full-length luciferase counterscreen, luminescence. shares compounds with Mdm2-MdmX inh. inhibition, % at 8 µM. 6,200 compounds, 77% hits;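 active = mean inhibition at 8 µM reaching about 37%, which flags the compound as non-specific, limit read from the data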;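 also: p53-null SaOS-2 cells with luciferase driven by a doxycycline-inducible promoter; compound on cells about two nights before reading with doxycycline added after day one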
# Starred values were filed as active, the others as inactive; . = not tested or not shown. Rows were chosen to be rich in hits. Some 6.9% of all compounds tested hit in one or more screens of this group.
SMILES,MPTP inh,Mdm2-MdmX inh,GRIN3A LBD mod,SKKanGAS inh,CSC inhib,Beta cell apopt,Mdm2 MdmX conf,FLuc counter
CCOc1ccc(C(=O)N/N=C(\c2ccccc2)c2ccccn2)cc1,-1,71*,-2,69*,61,97*,87*,30
COC(=O)C1CCN(Cc2cn(-c3ccccc3)nc2-c2ccc3c(c2)OCO3)CC1,1,2,-1,-14,-5,-7,.,.
CC(=O)Nc1nonc1-c1nc2ccccc2n1CCC(C)C,-5,56*,-1,15,-7,3,50*,45*
C=CC[C@@H](CC(=O)N(CCO)Cc1ccccc1)C(=O)NC[C@@H](OC(=O)[C@@H](CC=C)Cc1ccc(F)cc1)c1ccccc1,1,55*,-1,.,-2,7,18,.
COc1ccc(C(=O)C2CCCN(C(=O)c3cc(C(C)C)no3)C2)cc1F (stereo not given),2,12,3,14,-1,-2,.,.
O=C(O)c1sc2cc(C(F)(F)F)cnc2c1-c1cccs1,-2,7,4,-2,-14,.,.,.
CCNc1nc(NC(C)(C)C)nc(N2CCCCC2)n1,4,51*,-2,30,23,41,19,.
Cc1ccc(S(=O)(=O)N(C)C)cc1NC(=O)C(C)OC(=O)C1CCCC1 (stereo not given),-1,10,2,-2,3,-1,.,.
C#Cc1ccc(NC(=O)C2(C)CCN2C(=O)C2(c3ccccc3)CCCC2)cc1 (stereo not given),-1,.,.,.,.,.,.,.
CC(=O)c1ccc2c(c1)C1C=CCC1C(c1cc3c(cc1Br)OCO3)N2 (stereo not given),2,67*,-7,15,52,12,47*,57*
O=C(O)c1ccc(NC(=O)c2cn(-c3ccccc3)nc2-c2ccc(F)cc2)cc1,2,19,-5,9,-5,-4,.,.
Cc1cc(=O)n2[nH]c(SCc3c(F)cccc3Cl)nc2n1,2,-4,1,6,16,-4,.,.
Cc1[nH]nc2nc(SCC(=O)NCCC3=CCCCC3)n(-c3ccc(Br)cc3)c(=N)c12,0,91*,1,6,56,93*,47*,31
O=C(Cc1c[nH]c2ccccc12)Nc1nnc(C2CC2)s1,2,79*,-24,8,24,2,65*,84*
COc1cccc(C(=O)N2CCC(C(=O)NCc3ccc(C)cc3)CC2)c1,0,2,4,-4,-7,.,.,.
CCc1ccc(N(CC)C(=O)c2ccc3c(Cl)c4c(nc3c2)CCC4)cc1,-2,56*,2,28,.,9,32,.
C=CCn1c(COc2ccccc2F)nnc1SCC(=O)Nc1cc2oc3ccccc3c2cc1OC,2,54*,-4,28,27,-1,33,.
CCOc1ccccc1N1CC(O)=C(c2nc3ccccc3s2)C1=N,-1,57*,-2,17,65,7,58*,58*
Nc1nc2ccc(Cl)cc2o1,2,.,0,.,.,.,.,.
COc1ccc(-c2c(C)nn3c(N4CCN(Cc5ccccc5)CC4)cc(C)nc23)cc1OC,-1,50*,-1,2,26,7,9,.
O=C(O)Cc1ccc(NC(=O)c2ccc3c(c2)C(=O)N(Cc2ccccc2)C3=O)cc1,1,.,.,.,.,.,.,.
Cc1nnc(NC(=O)CSc2nc(C(C)C)nc3ccccc23)s1,-1,76*,-1,2,62,1,63*,44*
CCC(C)C1/C=C\CC(NC(=O)OCC2c3ccccc3-c3ccccc32)CC(=O)N1Cc1ccccc1 (stereo not given),-3,43,1,.,.,.,.,.
CSC1=N/C(=C\c2ccccc2Cl)C(=O)N1N(C)C,2,-3,3,13,13,-3,.,.
CC(NC(=O)C(C)(C)C)C(c1cccs1)N1CCOCC1 (stereo not given),1,-6,1,0,-12,0,.,.
SMILES,MPTP inh,Mdm2-MdmX inh,GRIN3A LBD mod,SKKanGAS inh,CSC inhib,Beta cell apopt,Mdm2 MdmX conf,FLuc counter
COc1cc(OC)c(/C=C2\SC(=O)N(CC(=O)Nc3ccccc3F)C2=O)c(OC)c1,0,57*,0,0,-2,1,34,73*
Cc1cc(C)n(-c2nc(Nc3ccccc3C)nc(-n3nc(C)cc3C)n2)n1,.,67*,.,98*,10,.,21,.
COc1cccc(OC)c1C(=O)NC(=S)N1CCN(c2ccc(C(F)(F)F)cc2[N+](=O)[O-])CC1,-5,40,-7,10,-3,3,.,.
CCOc1cc(/C=C(/C#N)C(=O)Nc2ccc(O)cc2)cc(Br)c1O,0,70*,13*,19,47,27,63*,86*
C[C@@H]1CN([C@H](C)CO)C(=O)c2cccc(NC(=O)Nc3ccc(C(F)(F)F)cc3)c2O[C@H]1CN(C)S(=O)(=O)c1cccs1,2,57*,-1,.,.,4,41*,73*
CC1=NOC(=O)/C1=C\c1ccc(-c2cc(Cl)ccc2Cl)o1,-5,100*,3,8,87*,101*,16,.
CC(=O)Nc1ccc(SCC(=O)Nc2cc(C)on2)cc1,-1,0,2,3,-7,-1,.,.
CCCNC(=O)c1ccc2c(=O)c(O)c(-c3cccc(Br)c3)[nH]c2c1,3,53*,-8,0,125*,98*,70*,31
COc1cccc(-n2nnnc2S(C)(=O)=O)c1,2,79*,3,1,38,-68,100*,4
CC12COC3(C(=O)Nc4ccc5ccccc5c4)CC1CCC32C (stereo not given),1,-76,5,-9,44,3,.,.
Cc1ccc2c(C)nc(Nc3nc(CSc4nc5ccccc5[nH]4)cc(=O)[nH]3)nc2c1,1,59*,-4,4,61,90*,58*,32
CCOc1cc(Br)c(Br)c(C=Nc2ccc(NC(C)=O)cc2)c1O,0,68*,-5,-2,-1,-3,76*,33
COc1ccc(/C=C2\Sc3ccc(C(=O)N4CCN(Cc5ccccc5)CC4)cc3N(C)C2=O)cc1OC,-1,61*,2,71*,4,26,14,.
O=C(N/N=C/c1cc([N+](=O)[O-])ccc1O)c1ccc(COc2ccc3c(c2)CCC3)o1,7,94*,3,21,101*,105*,72*,51*
CC(=O)Nc1ccc(NC(=S)NC(=O)c2oc3ccccc3c2C)cc1,1,62*,-1,14,2,-7,-1,.
CCOc1ccc2[nH]c(C(=O)N/N=C/c3ccc(OC)cc3)cc2c1,0,53*,.,0,51,34,56*,96*
Cc1ccc(NC(=O)COC(=O)C2=COCCO2)c([N+](=O)[O-])c1,-2,-4,0,3,-14,-2,.,.
O=C(O)c1ccc(/C=N/NC(=O)c2cc3c(ccc4ccccc43)o2)cc1,0,0,0,33,-9,-4,.,.
CCOC(=O)C1=CNS(=O)(=O)NC1c1ccc(Br)cc1F (stereo not given),0,32,2,.,.,.,.,.
